Screening data deposited in PubChem BioAssay by National Center for Advancing Translational Sciences (NCATS).
The list is not random: actives were taken first. Their share in the collection is about 7.5%.
NPC1 prom act: NPC1 promoter activation. Huh7 NPC1 promoter luciferase reporter, 24 h. 320,000 tested, 2.4% active. Potency, µM (doses to about 9.22 µM), inactives show at the top dose activation, actives largely listed as activators. AID 485313; also: % of control where 0% means no effect; nearly all actives have a fitted effect of over 60% in size
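Huh7 reporter cells (NPC1 promoter driving luciferase) are dosed with compound for 24 h at 37 °C, 5% CO2; luciferase detection reagent is then added and luminescence measured after 10 min at ambient temperature.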
FLuc modulator: counter-screen for miR-21 project: firefly luciferase inhibitors or activators; purified FLuc, Km substrates, luminescence inhibition; 360,000 tested, 6.9% active; Potency, µM (series often up to 57.5 µM), for inactives: top-dose activity change, negative = inhibition, most hits filed as inhibitors; AID 588342;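 also: plate controls were vehicle for no effect and reference inhibitor for full effect; nearly all actives have a fitted effect of over 55% in size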
Target sequence (P08659 whole entry, looked up): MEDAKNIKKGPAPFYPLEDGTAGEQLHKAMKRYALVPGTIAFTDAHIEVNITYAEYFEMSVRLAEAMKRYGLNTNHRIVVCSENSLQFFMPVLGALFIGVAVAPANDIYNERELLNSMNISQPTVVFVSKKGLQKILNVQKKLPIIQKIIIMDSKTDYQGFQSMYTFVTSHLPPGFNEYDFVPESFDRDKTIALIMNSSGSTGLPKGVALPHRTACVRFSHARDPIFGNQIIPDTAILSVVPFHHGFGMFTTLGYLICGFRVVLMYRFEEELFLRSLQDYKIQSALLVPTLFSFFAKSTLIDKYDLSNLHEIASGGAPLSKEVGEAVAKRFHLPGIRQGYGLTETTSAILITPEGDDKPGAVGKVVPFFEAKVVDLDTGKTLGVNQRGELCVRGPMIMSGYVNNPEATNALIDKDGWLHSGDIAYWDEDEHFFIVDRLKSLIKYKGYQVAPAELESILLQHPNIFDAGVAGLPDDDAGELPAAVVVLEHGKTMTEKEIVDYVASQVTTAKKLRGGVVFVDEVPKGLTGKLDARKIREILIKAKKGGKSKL
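Biochemical qHTS of compounds, final roughly 60 µM downward over six points, against 10 nM purified firefly luciferase using Km concentrations of substrates (10 uM D-luciferin, 10 uM ATP) in Tris acetate pH 7.5 buffer; luminescence output.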
SMN2 splice enh: enhancers of SMN2 splice variant expression; HEK293 SMN2-luciferase splicing reporter, luminescence, 30-36 h; Potency, µM (series often up to 46.1 µM), without a hit: at the top dose activity change, positive = activation, hits mostly activators; 210,000 tested, 2.8% active; AID 1458; also: % of control where 0% means no effect; nearly all actives have a fitted effect of over 55% in size
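qHTS luciferase splicing reporter: luminescence rises when SMN2 exon 7 is included in transfected HEK293 cells. Compound exposure lasted 30-36 h at 37C, with 4.5 mM final sodium butyrate as control, followed by a ONE-Glo read.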
Rab9 prom act: activates the Rab9 promoter; Huh7 Rab9 promoter-luciferase reporter, luminescence, 24 h; Potency, µM (doses to about 9.22 µM), for the others: at the highest dose activation, negative = inhibition, hits mostly activators; AID 485297; 320,000 tested, 2.8% active; also: % of control where 0% means no effect; nearly all actives have a fitted effect of over 60% in size
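Huh7 cells stably carrying Rab9 promoter–luciferase reporter, plated 1500 cells/well, compound added after 2 h and incubated 24 h at 37 °C; luciferase luminescence then read after 10 min with detection reagent.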
ELG1 genotoxic: inducers of genotoxicity in HEK293T ELG1-luciferase cells; AID 504466; 330,000 tested, 1.3% active; Potency, µM (series often up to 46 µM), without a hit: at the highest dose activity change, positive = activation, hits mostly activators; HEK293T ELG1-luciferase reporter, luminescence, 16 h; also: % of control where 0% means no effect; nearly all actives have a fitted effect of over 60% in size
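After overnight (16 hr) compound treatment at 37 °C, ELG1-luciferase HEK293T cells were lysed with ONE-Glo; luminescence quantified 30 min later at room temperature.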
* marks the source's active call; other numbers are inactive results; ? = inconclusive; nt = not tested or not shown; [ ] = another dose, or the depositor's remark. Calls follow the shape of the dose curve; as a rule, active = well fitted curve in the direction sought with a large enough effect; inconclusive = small, poorly fitted or top-dose-only effect, or another doubt; inactive = no such curve, though single readings can be large; an effect the other way counts as inactive or inconclusive. Potency is read from the fitted curve at half-maximal effect.

SMILES	NPC1 prom act	FLuc modulator	SMN2 splice enh	Rab9 prom act	ELG1 genotoxic
O=C(c1cc(-c2ccc(Cl)cc2Cl)on1)N1CCOCC1	0.398µM*	0.757µM*	1.26µM*	0.316µM*	0.651µM*
Cc1cc(NC(=O)C2CC2)ncc1NC(=O)c1ccccn1	?	?	?	2.51µM*	?
COc1cccc(CCC(=O)N2CCC(n3nccc3NC(=O)CC(C)C)CC2)c1	-3.1%	1.8%	nt	5.4%	0.2%
CCc1ccccc1NC(=O)c1sc2nc(C)cc(C)c2c1N	-1.0%	?	nt	12.2%	2.3%
O=C(N/N=C/c1cc(Br)c(O)c(Br)c1O)c1ccc2c(c1)OCCO2	-31.1%	7.57µM*	nt	-35.6%	?
CC1(C)CC(=O)C(N=Nc2ccc3ncsc3c2)=C(O)C1	nt	19µM*	7.9%	nt	nt
CC(CNC(=O)c1cc(Cl)ccc1[N+](=O)[O-])NC(=O)c1cc(Cl)ccc1[N+](=O)[O-] (stereo unspecified)	-1.9%	6.9%	?	-8.8%	-0.5%
COc1cc(/C=N/NC(=O)c2cccc3ccccc23)cc(OC)c1O	-5.8%	?	nt	-1.6%	5.9%
O=C(Nc1ccc(COc2ccccc2)cc1)Nc1cccc(C(=O)O)c1	?	0.849µM*	nt	2.82µM*	10.5%
CN(C)c1ccc(NC(=S)NCC2CCCO2)cc1 (stereo unspecified)	17.4%	?	12.6µM*	23.0%	?
COC(=O)c1ccc(C23CC4(C2)[C@H](CN(C)[C@@H]4c2ccccc2)C3c2ccc(Cl)nc2)cc1 (stereo partly specified)	-4.5%	0.2%	-15.7%	-7.6%	-2.7%
S=c1[nH]nc(-c2cc(-c3ccccc3)n[nH]2)n1/N=C/C=C/c1ccccc1	-1.3%	6.75µM*	nt	1.4%	3.1%
COc1ccc(NC(=O)CSc2n[nH]c(-c3ccncc3)n2)cc1Cl	nt	nt	nt	nt	10.4%
O=C(N/N=C\c1cc([N+](=O)[O-])ccc1N1CCOCC1)c1ccccn1	-1.6%	3.4%	-11.2%	-5.3%	10.3%
CC(=O)CSc1cc(C)nc2c(-c3ccccc3)c(C)nn12	-2.1%	-1.2%	nt	-8.0%	5.3%
COc1ccc2oc(=O)c(-c3cn4ccc(C)cc4n3)cc2c1	?	?	-9.9%	3.16µM*	20.6µM*
CC(C)Oc1ccc(C(=O)NC(=S)Nc2ccc(Cl)c(C(=O)O)c2)cc1	?	16.9µM*	nt	?	?
Brc1ccc(Cn2c(-c3ccc(Br)o3)nc3ccccc32)o1	13.3%	19µM*	18.6%	10.8%	4.9%
CC(=O)Nc1ccc(-c2csc(NNC(=O)c3ccccc3)n2)cc1	-0.7%	3.7%	-0.6%	18.5%	-1.4%
COc1ccc(/C=C/C(=O)OC(C)C(=O)c2ccccc2)cc1OC (stereo unspecified)	0.4%	-16.3%	nt	-3.0%	11.8%
Cc1ccc(S(=O)(=O)N2CCC(C(=O)O)CC2)cc1	-7.2%	-0.5%	nt	-3.7%	2.3%
CN(CC(=O)OCC(=O)NCc1ccccc1)S(=O)(=O)c1ccc(Cl)cc1	-3.9%	5.1%	1.8%	0.4%	-0.9%
O=C(Nc1cccnc1)c1cn(-c2ccccc2)nc1-c1cccs1	18.3%	3.01µM*	2.7%	1.2%	9.3%
O=C(NC(=O)c1ccc(Cl)cc1)OC1CCCCC1	16.1%	?	22.0%	19.4%	16.9%
CC(C)NC(=O)/C(C#N)=C/c1ccc(N(C)C)o1	13.0%	-19.1%	nt	17.5%	?
SMILES	NPC1 prom act	FLuc modulator	SMN2 splice enh	Rab9 prom act	ELG1 genotoxic
Cc1ccc(C(O)C2=CCCC2=O)cc1 (stereo unspecified)	nt	nt	-1.6%	nt	nt
CCC(=O)Nc1cccc(C2=NOC3(C2)C[C@@H](C(N)=O)N(C(=O)COc2ccc(Cl)cc2)C3)c1 (stereo partly specified)	-4.7%	-3.9%	nt	-4.2%	3.2%
Cc1ccc(NC(=O)c2ccccc2O)cc1	2µM*	0.953µM*	2.82µM*	0.631µM*	?
Cc1ccc(S(=O)(=O)NC(=O)Nc2ccc(C)cn2)cc1	-1.9%	1.3%	nt	-2.0%	7.5%
COc1ccc(-c2csc(N(C)C(=O)c3ccco3)n2)cc1	?	10.7µM*	nt	3.98µM*	?
CCCC(=O)N1CCN(c2nc3ccc(CC)cc3s2)CC1	?	13.5µM*	nt	?	12.8%
Cc1cc(N/N=C/c2ccc3c(c2)OCO3)nc2ccccc12	?	2.69µM*	nt	2.51µM*	13.8%
CC(=O)Nc1ccc(NC(=S)Nc2ccc(F)cc2)cc1	-5.5%	-1.4%	12.0%	14.5%	-4.4%
CNc1ccc(/C=C/C(=O)c2ccc(C)cc2)cc1[N+](=O)[O-]	5.0%	?	1.4%	-1.1%	?
Nc1ccc(-c2cnc(-c3ccc(N)cc3)nc2)cc1	1.12µM*	3.38µM*	3.55µM*	1.58µM*	?
COc1ccc(CCNC(=O)C(=O)c2c[nH]c3ccccc23)cc1	nt	nt	-8.6%	nt	nt
Cc1cc(SCC#N)n2nc(C)c(-c3ccccc3)c2n1	-3.8%	?	-30.6%	-3.5%	-7.8%
COc1cc(/C=N/Nc2nc3ccccc3[nH]c2=O)ccc1O	9.0%	15.1µM*	?	1.9%	-3.3%
Cc1cc(-c2nnc(CCC(=O)NCc3cccc(C(F)(F)F)c3)o2)no1	8.6%	-16.1%	nt	7.1%	9.3%
COc1ccc2c(c1OC)C(=O)OC2Nc1nc(-c2ccc(-c3ccccc3)cc2)cs1 (stereo unspecified)	0.708µM*	1.35µM*	2.24µM*	0.708µM*	3.26µM*
O=C(Nc1ccc(CN2CCS(=O)(=O)CC2)cc1)c1ccccc1	-0.7%	-10.3%	nt	-0.4%	0.0%
COc1ccc(C(=O)NNc2ccccc2)cc1OC	-4.7%	-0.6%	-24.6%	-2.8%	9.0%
CCOc1ccc(C(=O)CSCCC(=O)O)cc1	-3.7%	6.01µM*	1.1%	-2.7%	16.4%
N/C(=N\OC(=O)c1ccccc1)c1cccnc1	18.8%	5.36µM*	nt	29.7%	?
COCCN1CC(C(=O)NCc2ncccc2C)CCC1=O (stereo unspecified)	-1.3%	0.4%	nt	1.2%	20.9%
Cc1ccc(/C=C2/N=C(c3ccccc3)NNC2=O)cc1	-5.0%	3.9%	nt	0.3%	-1.8%
O=C(CSc1nnc(SCc2ccc(Cl)cc2)s1)N1CCN(C(=O)c2ccco2)CC1	0.6%	9.53µM*	-7.9%	-9.1%	-1.0%
S=C(Nc1ccc(Nc2ccccc2)cc1)NC1CCCCCC1	-11.8%	1.2%	-32.9%	-11.5%	-3.5%
Cn1c(NC(=O)/C=C/c2ccc(Cl)c(Cl)c2)cc(=O)n(C)c1=O	28.4%	-18.7%	22.2%	22.0%	?
Cc1ccc(-c2nc(C(Cl)Cl)c3ccccc3n2)cc1	-36.5%	13.5µM*	nt	-40.7%	17.6%
Cc1nc2cc(-c3cccc(F)c3)nn2c(N2CCN(C(=O)c3ccco3)CC2)c1C	3.6%	16.9µM*	12.5%	-1.1%	?
COc1ccc(/C(=N\Nc2ccccc2C(=O)O)c2ccccc2)cc1	16.9%	9.53µM*	-31.3%	25.6%	11.6%
C[C@H]1Cc2c(-c3ccccc3)nc3c(c2CO1)CN(C(=O)Nc1cccc(C#N)c1)CC3	nt	nt	-4.5%[9.22 µM]	nt	nt
Cc1ccc(OCC(=O)NC2=NCCS2)cc1	24.3%	10.7µM*	-17.3%	20.1%	3.9%
O=C(O)C(=O)Nc1nc(-c2ccc3c(c2)OCCO3)cs1	-2.3%	9.53µM*	nt	1.9%	15.8%
